The source of these data is ChEMBL document CHEMBL4513136, “CO-ADD screening of CSIC (Spain) compounds”.

The subject of test [1] is Klebsiella pneumoniae. The note with it: Concentration 32 ug.mL-1; ASSAY_TEST Inhibition of Bacterial Growth; detection method Absorption (OD600); MEDIA CAMHB; plate type 384well; NBS; CORNING #3640; time 18 hr.
Test [2] concerns Candida albicans. The note with it: 32 ug/mL.
Test [3] has as its system Cryptococcus neoformans. The settings on record: Concentration 32 ug.mL-1; ASSAY_TEST Inhibition of Fungal Growth; detection method Resazurin; Absorption (OD600-OD570); plate type 384well; NBS; CORNING #3640. For orientation: Resazurin is reduced to fluorescent resorufin, in cell work by metabolically active cells.

The structures appear in SMILES notation. Results with a measured potency or affinity are listed apart.

For `COc1ccc(OC)c(C(=O)/C=C/c2ccccc2O)c1`, the Inhibition in test [1] was -4.68%; in test [2] it was 16.8%; in test [3], -71.16%.

With `CC1C(=O)N(Cc2ccc(OCCN3CCOCC3)cc2)C1(Cc1ccccc1)C(=O)O` (stereo unspecified), the Inhibition in test [1] is 2.32%; in test [2], 1.79%; in test [3] it was -59.46%.

Regarding `COc1ccc(OC)c(C(=O)CCc2ccccc2O)c1`, the Inhibition in test [1] is 4.74%; in test [2], 4.16%; in test [3], -73.15%.

In the case of `COc1ccc(OC)c(C(=O)/C=C/c2c[nH]c3ccc(OC)cc23)c1`, the values for the Inhibition in test [1], in test [2] and in test [3] were 2.62%, 3.54% and -74.27%, respectively.

As to `O=C(CCc1ccc(O)cc1O)c1cc(O)ccc1O`, the results for the Inhibition in test [1], in test [2] and in test [3] were 10.96%, 3.81% and -52.63%, respectively.

For `COc1ccc(OC)c(C(=O)/C=C/c2ccc(O)cc2)c1`, the Inhibition in test [1] was -6.02%; in test [2], 2.83%; in test [3] it was -65.46%.

For `COc1ccc(CN2C(=O)C(C)C2(Cc2cn(C(=O)OC(C)(C)C)c3ccccc23)C(=O)OC(C)(C)C)cc1` (stereo unspecified), the Inhibition in test [1] is 15.95%; in test [2] it was 7.68%; in test [3] it was -81.49%.

Turning to `COc1ccc(OC)c(-c2cn(-c3ccc(OC)c(OC)c3)nn2)c1`, the Inhibition in test [1] is -16.63%; in test [2] it was 10.9%; in test [3] it was -110.55%.

Take `COc1ccc(OC)c(CC(=O)Nc2ccc(OC)cc2OC)c1`: the Inhibition in test [1] was 9.85%; in test [2] it was 16.6%; in test [3], -87.08%.

`O=C(/C=C/c1c[nH]c2ccc(O)cc12)c1cc(O)ccc1O`: the Inhibition is 6.02% in test [1], 4.1% in test [2] and -105.31% in test [3].

As to `COC(=O)c1c(C(Cc2ccccc2)NC(=O)OCc2ccccc2)[nH]c2ccccc12` (stereo unspecified), the Inhibition in test [1] was 2.35%; in test [2], 0.58%; in test [3], -63.52%.

As for `COc1ccc(C(=O)/C=C/c2ccc(OC)cc2OC)cc1`, the Inhibition in test [1] is -4.58%; in test [2], 9.33%; in test [3] it was -93.49%.

As a reminder, the Inhibition is the drop in the measured response relative to a control, in per cent.
